The values that follow come from PubChem BioAssay (NCI).

Among the test systems are NCI-H23 lung; NCI-H226 lung; NCI-H322M lung; NCI-H460 lung; HOP-92 NSCLC; NCI-H522 lung; 786-0 renal; COLO 205 colon; DU-145 prostate; K-562 leukemia; MALME-3M melanoma; MDA-MB-231 breast; RXF 393 renal; SF-268 CNS; SF-295 CNS; SF-539 CNS; M14 melanoma; HOP-62 NSCLC; A549/ATCC NSCLC; UACC-257 melanoma.
Assay in all cases: NCI-60 one-dose screen, 48 h (100 = growth as untreated, 0 = no growth, -100 = all killed)
Holding throughout (settings): 10 µM

About 83,000 compounds went through this panel and 20% of them were active in at least one assay; those are over-represented in the sample as a whole.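 Activity criterion: percent growth below 10, measured after cells in 96-well plates were exposed to a single compound concentration for 48 hours.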 Values without a mark were called inactive. The source made the active and inactive calls.

For `C=CCCCCCCCCCOC(C)=O`, the growth in the assay with NCI-H23 lung was 100%; with NCI-H226 lung, 96.7%; in the assay on NCI-H322M lung it was 102%; in the assay with NCI-H460 lung, 109%; in the assay on HOP-92 NSCLC, 90.2%; in the assay on NCI-H522 lung it was 102%. The growth in the assay with 786-0 renal is 108%; in the assay on COLO 205 colon, 110%; with DU-145 prostate, 102%; in the assay on K-562 leukemia, 93.6%; in the assay with MALME-3M melanoma it was 93.1%; in the assay on MDA-MB-231 breast it was 97%. For the same molecule, the growth was 103% in the assay on RXF 393 renal; 96.9% with SF-268 CNS; 105% in the assay with SF-295 CNS; 105% in the assay on SF-539 CNS; 104% in the assay with M14 melanoma.
As to `O=C1Cc2ccccc2C(=O)O1`, the growth was 107% in the assay with NCI-H23 lung; 108% with NCI-H226 lung; 110% in the assay on NCI-H322M lung; 108% in the assay on HOP-62 NSCLC; 92% in the assay with HOP-92 NSCLC; 110% in the assay with A549/ATCC NSCLC. Further, the growth in the assay with COLO 205 colon was 123%; in the assay on DU-145 prostate, 129%; with K-562 leukemia, 106%; with MALME-3M melanoma, 122%; with MDA-MB-231 breast, 108%; in the assay on RXF 393 renal, 114%. Further, the growth with SF-268 CNS is 110%; in the assay with SF-295 CNS, 107%; in the assay on SF-539 CNS, 103%; in the assay on UACC-257 melanoma, 91.9%; in the assay with M14 melanoma, 98.7%.
Consider `CC(=O)OC1CC2C(C)(C)OC3CC(=O)OCC32C2CCC3(C)C(=CCC3c3ccoc3)C12C` (stereo unspecified), for which the growth in the assay with NCI-H23 lung was 108%; in the assay with NCI-H226 lung, 98.7%; in the assay with NCI-H322M lung, 111%; in the assay on NCI-H460 lung it was 108%; in the assay on HOP-92 NSCLC it was -13% (active); in the assay on NCI-H522 lung, 35.6%. The growth in the assay with A549/ATCC NSCLC is 104%; in the assay on 786-0 renal it was 103%; in the assay with COLO 205 colon, 76.1%; in the assay with DU-145 prostate, 92.5%; with K-562 leukemia, 95.5%; in the assay on MALME-3M melanoma it was 85.2%. Moreover, the growth was 115% in the assay on MDA-MB-231 breast; 105% with RXF 393 renal; 98.6% with SF-268 CNS; 107% in the assay on SF-295 CNS; 104% with SF-539 CNS; 72.7% in the assay on UACC-257 melanoma. Further, the growth in the assay with M14 melanoma was 115%.
Turning to `O=C(O)c1cccc([N+](=O)[O-])c1`, the growth with NCI-H23 lung is 95%; with NCI-H226 lung, 107%; in the assay on NCI-H322M lung it was 97.4%; with NCI-H460 lung it was 106%; in the assay on HOP-92 NSCLC, 96%; in the assay with NCI-H522 lung, 112%. Further, the growth in the assay on A549/ATCC NSCLC is 105%; with 786-0 renal, 104%; in the assay with COLO 205 colon, 113%; in the assay on DU-145 prostate, 104%; in the assay with K-562 leukemia, 96%; in the assay on MALME-3M melanoma, 105%. Besides, the growth is 102% in the assay on MDA-MB-231 breast; 117% in the assay with RXF 393 renal; 100% with SF-268 CNS; 94.9% in the assay on SF-295 CNS; 103% in the assay on SF-539 CNS; 107% with UACC-257 melanoma. The growth in the assay with M14 melanoma was 104%.
Consider `N#Cc1ccc(OC(=O)Nc2ccc(Cl)c(Cl)c2)cc1`, for which the growth is 39.6% with NCI-H23 lung; 63.7% in the assay with NCI-H226 lung; 89.4% in the assay with NCI-H322M lung; 99.8% in the assay on NCI-H460 lung; 24.5% in the assay with NCI-H522 lung; 47.2% with A549/ATCC NSCLC. Moreover, the growth was 89.5% with 786-0 renal; 96.3% with COLO 205 colon; 72.3% in the assay on DU-145 prostate; 44% in the assay on K-562 leukemia; 72.9% in the assay on MALME-3M melanoma; 93% with MDA-MB-231 breast. In addition, the growth was 91.5% in the assay on RXF 393 renal; 94.4% with SF-268 CNS; 41.4% in the assay with SF-295 CNS; 91.5% in the assay with SF-539 CNS; 86.2% with UACC-257 melanoma; 76.6% in the assay on M14 melanoma.
`CC(C)CCOC(=O)c1ccccc1`: the growth is 106% in the assay on NCI-H23 lung; 102% in the assay on NCI-H226 lung; 95.6% in the assay on NCI-H322M lung; 106% in the assay with NCI-H460 lung; 101% in the assay on HOP-92 NSCLC; 104% with NCI-H522 lung. For the same molecule, the growth was 102% with A549/ATCC NSCLC; 99.8% with 786-0 renal; 105% with COLO 205 colon; 108% with DU-145 prostate; 102% in the assay with K-562 leukemia; 96.9% in the assay with MALME-3M melanoma. For the same molecule, the growth in the assay with MDA-MB-231 breast is 104%; in the assay on RXF 393 renal, 119%; with SF-268 CNS, 102%; with SF-295 CNS, 100%; in the assay on SF-539 CNS, 98.8%; with UACC-257 melanoma, 101%. In addition, in the assay with M14 melanoma, the growth is 100%.
On to `CC1(C)OC(=O)C(c2ccsc2)C(=O)O1`, for which the growth was 95% in the assay on NCI-H23 lung; 105% in the assay on NCI-H226 lung; 102% in the assay with NCI-H322M lung; 113% in the assay with NCI-H460 lung; 104% in the assay with HOP-92 NSCLC; 82.6% in the assay with NCI-H522 lung. Moreover, the growth with A549/ATCC NSCLC is 84.7%; in the assay on 786-0 renal, 108%; in the assay on DU-145 prostate, 107%; in the assay with K-562 leukemia, 107%; in the assay with MALME-3M melanoma, 112%; in the assay on MDA-MB-231 breast, 111%. For the same molecule, the growth in the assay on RXF 393 renal is 107%; in the assay with SF-268 CNS, 99.6%; in the assay with SF-295 CNS, 108%; in the assay with SF-539 CNS, 98.9%; with UACC-257 melanoma, 104%; with M14 melanoma, 106%.
As to `CC(C)(O)C#CC#CC(C)(C)O`, the growth in the assay with NCI-H23 lung is 88.9%; in the assay with NCI-H226 lung, 79.4%; in the assay on NCI-H322M lung, 102%; in the assay on NCI-H460 lung it was 104%; in the assay on NCI-H522 lung, 82.5%; in the assay on A549/ATCC NSCLC, 91.5%. In addition, the growth was 106% with 786-0 renal; 113% in the assay with DU-145 prostate; 93.6% in the assay with K-562 leukemia; 107% in the assay on MALME-3M melanoma; 105% in the assay on MDA-MB-231 breast; 106% with SF-268 CNS. The growth in the assay with SF-295 CNS was 95.1%; in the assay on SF-539 CNS it was 93.8%; with UACC-257 melanoma, 94.4%; in the assay with M14 melanoma, 107%.
For the molecule `CCOC(=O)CNN`, the growth with NCI-H23 lung is 102%; with NCI-H226 lung it was 90.7%; with NCI-H322M lung, 98%; with HOP-92 NSCLC it was 99.4%; with NCI-H522 lung it was 96.7%; in the assay with A549/ATCC NSCLC, 101%. Further, the growth with 786-0 renal is 106%; in the assay with COLO 205 colon, 110%; in the assay with DU-145 prostate it was 98.6%; in the assay on K-562 leukemia, 79.5%; in the assay with MALME-3M melanoma, 103%; in the assay on MDA-MB-231 breast, 107%. In addition, the growth in the assay on RXF 393 renal was 108%; in the assay with SF-268 CNS it was 103%; in the assay on SF-295 CNS, 102%; with SF-539 CNS, 108%; in the assay on UACC-257 melanoma, 97%; in the assay with M14 melanoma, 107%.
